{
  "source": "PubChem BioAssay AID1851",
  "about": "(National Center for Advancing Translational Sciences (NCATS), 2009)",
  "note": "Values joined by “and” are separate entries in the source; they are usually repeats but may differ in a detail not shown here. Identical values can stand only once. The campaign covered roughly 16,000 compounds. About 5,700 (36%) were called active. Not shown: some 24% with an inconclusive outcome. Calls come from the whole dose curve; as a rule, active = well fitted curve in the direction sought with a large enough effect; inconclusive = small, poorly fitted or top-dose-only effect, or effect the other way; inactive = no such curve, though single readings can be large or run the other way. Some of the results follow. % is set by controls: 0 for no effect and ±100 for the full control effect.",
  "data": [
    {"molecular_target": "Cytochrome P450 1A2 (Homo sapiens) (UniProt P05177)", "sequence (P05177 whole entry, looked up)": "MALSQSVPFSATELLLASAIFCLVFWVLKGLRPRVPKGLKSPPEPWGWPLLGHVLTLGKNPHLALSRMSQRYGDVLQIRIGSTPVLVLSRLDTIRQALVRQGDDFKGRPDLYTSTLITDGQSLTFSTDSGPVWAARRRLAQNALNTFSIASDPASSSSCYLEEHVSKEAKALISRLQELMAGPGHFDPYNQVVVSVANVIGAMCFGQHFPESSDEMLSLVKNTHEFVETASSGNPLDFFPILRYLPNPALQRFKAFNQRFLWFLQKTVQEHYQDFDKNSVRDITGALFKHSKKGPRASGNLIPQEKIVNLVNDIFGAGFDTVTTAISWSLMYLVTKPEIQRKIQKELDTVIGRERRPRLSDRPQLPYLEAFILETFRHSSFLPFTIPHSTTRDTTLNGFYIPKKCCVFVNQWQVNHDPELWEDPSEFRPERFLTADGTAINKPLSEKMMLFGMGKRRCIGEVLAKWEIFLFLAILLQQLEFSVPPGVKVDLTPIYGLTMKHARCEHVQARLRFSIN", "assay": "Cytochrome panel assay with activity outcomes", "conditions": "recombinant CYP, pro-luciferin dealkylation, luminescence, p450-cyp1a2; series mostly up to 57.1 µM; activity, negative = inhibition: at the top concentration", "values": [
      {"smiles": "Cc1c(NC(=O)CN2CCN(c3ccccc3)CC2)c(=O)n(-c2ccccc2)n1C", "activity, negative = inhibition": "0.0126% (inactive)"},
      {"smiles": "O=C(O)Cc1ccc2ocnc2c1", "activity, negative = inhibition": "12.6% (inactive)"},
      {"smiles": "CC[C@@H]1OC(=O)[C@H](C)[C@H](O[C@@H]2C[C@](C)(OC)[C@H](O)[C@H](C)O2)[C@H](C)[C@H](O[C@@H]2O[C@@H](C)C[C@@H](N(C)C)[C@@H]2O)[C@](C)(O)C[C@H](C)C(=O)[C@H](C)[C@H](O)[C@]1(C)O", "activity, negative = inhibition": "-3.13% [at 25.6 µM] (inactive)"},
      {"smiles": "COc1ccc2c(c1)c(CC(=O)OCC(=O)O)c(C)n2C(=O)c1ccc(Cl)cc1", "activity, negative = inhibition": "-15.1% [at 25.6 µM] (inactive)"},
      {"smiles": "Cc1ccc(S(=O)(=O)NCCSc2nnnn2C)cc1", "activity, negative = inhibition": "-4.13% (inactive)"},
      {"smiles": "Cc1ccc(S(=O)(=O)/N=C(/Nc2c(C)n(C)n(-c3ccccc3)c2=O)c2ccc(Cl)cc2)cc1", "activity, negative = inhibition": "-18.4% (inactive)"},
      {"smiles": "CC(C)N=C(Nc1ccc(Cl)cc1)c1cccnc1", "activity, negative = inhibition": "-17.4% (inactive)"},
      {"smiles": "O=C(Nc1ccccc1N1CCN(C(=O)c2ccccc2)CC1)c1cc(Br)ccc1Cl", "activity, negative = inhibition": "-20.8% (inactive)"},
      {"smiles": "O=C(NCCCN1CCN(c2ccccc2F)CC1)C1CCC(=O)N1C1CCCCC1", "note": "(centres undefined)", "activity, negative = inhibition": "0.883% (inactive)"},
      {"smiles": "Clc1ccc(C=Nc2ccc3c(c2)Cc2ccccc2-3)c(Cl)c1", "AC50": "0.794 µM (active)"},
      {"smiles": "COc1ccc(NC(=O)CSc2ccc3c4c(cccc24)C(=O)c2ccccc2-3)cc1", "AC50": "1.58 µM (active)"},
      {"smiles": "FC(F)(F)c1cc(CN2CC3(CCNCC3)C2)cc(C(F)(F)F)c1", "activity, negative = inhibition": "-13.1% (inactive)"},
      {"smiles": "Cc1ccc(C)c(S(=O)(=O)NC(CC(C)C)C(=O)O)c1", "note": "(centres undefined)", "activity, negative = inhibition": "-1.89% (inactive)"},
      {"smiles": "Cc1cccc(C(=O)NC2CCN(C(=O)N3CCOCC3)CC2)c1", "activity, negative = inhibition": "-14.5% (inactive)"},
      {"smiles": "CN(C)C(=O)c1ccc(-c2ccc3ncnc(NCc4cccs4)c3c2)cc1", "AC50": "15.8 µM (active)"},
      {"smiles": "CCn1c(=O)c2c(O)cc(=O)oc2c2ccccc21", "AC50": "11.2 µM (active)"},
      {"smiles": "O=c1cc(O)cc(/C=C\\c2ccc(O)c(O)c2)o1", "activity, negative = inhibition": "-7.95% (inactive)"},
      {"smiles": "CCNc1ncc2nc(CCc3ccccc3)c(=O)n(C3CC3)c2n1", "AC50": "3.16 µM (active)"},
      {"smiles": "CC(N)=O", "activity, negative = inhibition": "-4.84% (inactive)"},
      {"smiles": "O=c1c(-c2ccc(F)c(F)c2)nc2cncnc2n1C1CC1", "AC50": "0.1 µM (active)"},
      {"smiles": "Cc1ccccc1OCCNc1ccc(C(F)(F)F)cc1[N+](=O)[O-]", "AC50": "0.891 µM (active)"},
      {"smiles": "O=P(O)(CCc1ccccc1)C(O)c1ccccc1", "note": "(centres undefined)", "activity, negative = inhibition": "7.23% (inactive)"},
      {"smiles": "Nc1c2c(=O)oc(-c3ccccc3)cc2nn1-c1ccccc1", "AC50": "2.24 µM (active)"},
      {"smiles": "Cc1noc(C)c1COc1cccc(C(=O)OCC(=O)N2CC(=O)Nc3ccccc32)c1", "AC50": "25.1 µM (active)"},
      {"smiles": "Cc1cnc(CNc2nc(-c3ccccc3Cl)nc3ccccc23)cn1", "AC50": "6.31 µM (active)"},
      {"smiles": "CS(=O)(=O)Nc1cccc(-c2nc(N3CCOCC3)c3ccccc3n2)c1", "AC50": "5.01 µM (active)"},
      {"smiles": "COC(=O)C/C=C\\[C@@H](C)[C@@H](/C=N\\O[C@@H](C)c1cn([C@H](CO)Cc2ccccc2)nn1)NS(=O)(=O)c1ccc(C)cc1", "activity, negative = inhibition": "-0.854% [at 11.4 µM] (inactive) and -7.61% [at 11.4 µM] (inactive)"},
      {"smiles": "O=C(O)c1cc2ccccc2c(S(=O)(=O)O)c1O", "activity, negative = inhibition": "6.64% [at 11.4 µM] (inactive)"},
      {"smiles": "O=C(Oc1ccccc1)N1CCC2(CC1)CN(c1ccncc1)C2", "activity, negative = inhibition": "0.506% (inactive)"},
      {"smiles": "CCCOc1ccc(C(=O)NC(=S)Nc2nc3ccc(C)cc3s2)cc1", "activity, negative = inhibition": "-9.82% (inactive)"},
      {"smiles": "C[C@@H]1CCCN(CP(=O)(c2ccccc2)c2ccccc2)C1", "activity, negative = inhibition": "-3.49% [at 11.4 µM] (inactive)"},
      {"smiles": "CCOc1ccc(NC(=O)c2oc3ccccc3c2NC(=O)CC)cc1", "AC50": "2 µM (active)"},
      {"smiles": "COc1ccc(OC)c(CNC(=O)CCNC(=O)Cn2ccc3ccccc3c2=O)c1", "activity, negative = inhibition": "-21.6% (inactive)"},
      {"smiles": "Cc1c(N2C(=O)CS/C2=N\\N=C\\c2ccc(Cl)cc2)c(=O)n(-c2ccccc2)n1C", "activity, negative = inhibition": "-14.7% (inactive)"},
      {"smiles": "O=C1C2ON(c3ccccc3)C(c3ccncc3)C2C(=O)N1c1ccccc1", "note": "(centres undefined)", "activity, negative = inhibition": "-24.3% (inactive)"},
      {"smiles": "O=C1CC(=Nc2ccccc2)NN1c1ccccc1", "AC50": "6.31 µM (active)"},
      {"smiles": "Cc1ccnc(NS(=O)(=O)c2ccc(NC(=O)C3CCCNC3=O)cc2)n1", "note": "(centres undefined)", "activity, negative = inhibition": "12.8% (inactive)"},
      {"smiles": "Cc1ccc(NC(=S)/C(=C(\\[O-])c2ccc(C)c([N+](=O)[O-])c2)[n+]2ccccc2)cc1C", "AC50": "14.1 µM (active)"},
      {"smiles": "N#C[C@@H](N=Nc1ccccc1C(=O)O)C(N)=O", "activity, negative = inhibition": "-8.23% [at 11.4 µM] (inactive)"},
      {"smiles": "COc1cccc(-c2[nH]nc3c2C(c2ccc(C)o2)C(C#N)=C(N)O3)c1", "note": "(centres undefined)", "AC50": "1.58 µM (active)"},
      {"smiles": "CC(C)(C)c1cc(C(=O)O)c(CN2CCCCC2)o1", "activity, negative = inhibition": "-9.17% (inactive)"},
      {"smiles": "Cc1nc(SCC(=O)c2cc3ccccc3oc2=O)c(C#N)c(C)c1C(=O)Nc1ccccc1", "activity, negative = inhibition": "-7.52% (inactive)"},
      {"smiles": "Cc1cc(NC(=O)Nc2ccc(F)cc2)no1", "AC50": "10 µM (active)"},
      {"smiles": "CN(Cc1ccco1)c1ncnc2ccc(-c3ccccc3Cl)cc12", "AC50": "2 µM (active)"},
      {"smiles": "O=c1c(Cc2ccccc2)c(O)nc2n1CCS2", "activity, negative = inhibition": "-10.2% (inactive)"},
      {"smiles": "CC(C)CN1CCC2(CC1)CCN(C(=O)c1csnn1)CC2", "activity, negative = inhibition": "-2.25% (inactive)"},
      {"smiles": "COCCn1c(=O)cnc2cnc(Oc3cccc(Cl)c3)nc21", "AC50": "3.16 µM (active)"},
      {"smiles": "CCOC(=O)c1oc2nc(CC(C)C)c3c(c2c1N)CCC3", "AC50": "0.891 µM (active)"},
      {"smiles": "Cc1ccc(N2CC(C(=O)Nc3cc(C)on3)CC2=O)cc1", "note": "(centres undefined)", "activity, negative = inhibition": "-15.9% (inactive)"},
      {"smiles": "Cc1c(C(=O)Nc2ccc(OCc3ccccc3)cc2)cccc1[N+](=O)[O-]", "activity, negative = inhibition": "-26.7% (inactive)"},
      {"smiles": "COc1ccccc1CNc1ccnc(-c2ccc(C(=O)N(C)C)cc2)n1", "AC50": "12.6 µM (active)"},
      {"smiles": "O=P(O)(O)O[C@@H]1O[C@H](CO)[C@@H](O)[C@H](O)[C@@H]1O", "activity, negative = inhibition": "-16.5% [at 11.4 µM] (inactive)"},
      {"smiles": "CCN1CCN(CCC(=O)Nc2cccc(OC)c2)CC1", "activity, negative = inhibition": "3.85% (inactive)"},
      {"smiles": "CCCNC(=O)OC[C@@H]1O[C@H](CCO/N=C(\\C)CCC(=O)OC[C@@H]2O[C@H](c3ccccc3)C=C[C@@H]2Oc2ccc(OC)cc2)C=C[C@@H]1Oc1ccc(OC)cc1", "activity, negative = inhibition": "-2.5% [at 11.4 µM] (inactive)"},
      {"smiles": "O=c1c(-c2cccc(Cl)c2)nc2cncnc2n1-c1ccccc1", "AC50": "2 µM (active)"},
      {"smiles": "CC[N+](CC)(CC)CC(=O)Nc1c(C)cccc1C", "activity, negative = inhibition": "1.71% (inactive)"},
      {"smiles": "COc1ccc(C(=O)NCC(=O)OCc2cccc(Br)c2)cc1", "AC50": "6.31 µM (active)"},
      {"smiles": "OCCNc1nc2ccccc2[nH]1", "activity, negative = inhibition": "-21.8% (inactive)"},
      {"smiles": "CCOC(=O)c1cncc(C(=O)O)c1", "activity, negative = inhibition": "-1.87% (inactive)"}
    ]}
  ]
}
